Laboratory results as given in publication PMC4336329 (PLoS ONE, 2015).
The campaign covered roughly 310,000 compounds. About 14,000 (4.5%) showed an effect of 50% or more. The effect is printed as a negative number. Only a selection was taken, and strong results are over-represented in it overall.

Target: human ether-à-go-go-related gene (hERG) potassium channel (human, UniProt Q12809)
Test: primary screen, population patch clamp on CHO cells stably expressing hERG; higher = less effect of the substance
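Also: peak tail current of the secondary pulse compared with the same well before compound.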

human ether-à-go-go-related gene (hERG) potassium channel, sequence (Q12809 whole entry, looked up): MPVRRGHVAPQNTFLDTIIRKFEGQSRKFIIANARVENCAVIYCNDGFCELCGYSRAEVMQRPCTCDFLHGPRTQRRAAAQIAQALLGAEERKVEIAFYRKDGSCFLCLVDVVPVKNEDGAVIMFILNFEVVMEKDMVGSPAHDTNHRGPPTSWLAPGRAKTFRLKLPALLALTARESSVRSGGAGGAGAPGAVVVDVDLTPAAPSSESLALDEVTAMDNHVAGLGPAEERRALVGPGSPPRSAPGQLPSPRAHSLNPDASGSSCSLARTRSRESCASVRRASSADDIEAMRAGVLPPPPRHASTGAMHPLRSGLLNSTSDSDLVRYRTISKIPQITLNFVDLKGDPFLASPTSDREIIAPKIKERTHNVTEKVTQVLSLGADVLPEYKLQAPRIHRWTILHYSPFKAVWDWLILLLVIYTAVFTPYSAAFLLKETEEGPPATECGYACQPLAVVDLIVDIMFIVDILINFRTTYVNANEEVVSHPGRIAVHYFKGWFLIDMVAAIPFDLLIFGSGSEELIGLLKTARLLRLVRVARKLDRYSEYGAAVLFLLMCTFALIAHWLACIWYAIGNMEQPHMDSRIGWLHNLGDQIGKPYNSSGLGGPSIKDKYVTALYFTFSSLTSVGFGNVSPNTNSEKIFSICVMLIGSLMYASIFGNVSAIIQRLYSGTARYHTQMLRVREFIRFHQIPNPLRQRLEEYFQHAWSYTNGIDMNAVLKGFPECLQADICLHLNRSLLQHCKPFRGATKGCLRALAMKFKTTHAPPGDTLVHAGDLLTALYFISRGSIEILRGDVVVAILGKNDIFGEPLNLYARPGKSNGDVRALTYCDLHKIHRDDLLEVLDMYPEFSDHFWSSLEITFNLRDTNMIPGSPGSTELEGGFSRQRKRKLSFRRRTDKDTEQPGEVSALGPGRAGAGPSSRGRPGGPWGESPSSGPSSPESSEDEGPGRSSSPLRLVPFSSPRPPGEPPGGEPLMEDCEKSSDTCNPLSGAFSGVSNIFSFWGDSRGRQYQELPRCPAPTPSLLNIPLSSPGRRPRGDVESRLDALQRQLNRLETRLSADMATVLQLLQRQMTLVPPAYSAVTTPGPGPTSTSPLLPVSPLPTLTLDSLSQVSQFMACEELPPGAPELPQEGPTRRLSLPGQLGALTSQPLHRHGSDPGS

| SMILES | hERG current change (%, negative = inhibition) at 10uM [%] |
| --- | --- |
| CC(C)Oc1cccc(C(=O)C2CCCN(C(=O)c3ccoc3)C2)c1 (stereo not shown) | -14.7 |
| COc1ccccc1N(C(=O)c1snc(C(N)=O)c1N)C(C(=O)NC1CCCC1)c1ccco1 (stereo not shown) | -35.4 |
| CCCCn1c(CCC)nc([N+](=O)[O-])c1Sc1ccc(Cl)cn1 | -53.2 |
| O=C(NCCc1ccccn1)C1CCCN(S(=O)(=O)Cc2ccccc2)C1 (stereo not shown) | 9.26 |
| CC(C)(C)c1ccc2c(c1)OC(C(=O)N/N=C/c1ccc([N+](=O)[O-])o1)CO2 (stereo not shown) | -39.2 |
| COCCNC(=O)CN(C(=O)CCC(=O)Nc1ccccn1)c1ccc(C)c(C)c1 | 16 |
| CCCN1CNC(=S)N(Cc2ccccc2)C1 | 12.2 |
| Cc1nc(C)n(CCNC(=O)c2ccco2)n1 | 27 |
| COc1ccc(S(=O)(=O)N2CCCC2)cc1C(=O)O | 30.4 |
| CCOc1ccc(N(CC(=O)Nc2c(C)n(C)n(-c3ccccc3)c2=O)S(=O)(=O)c2ccccc2)cc1 | -55.2 |
| CC(C)CN1CCN(Cc2cccc3c2OCO3)CC1CCO (stereo not shown) | -1.45 |
| O=C(Nc1ccc2c(c1)OCO2)c1cnn2c1NC(c1ccco1)CC2C(F)(F)F (stereo not shown) | -4.57 |
| COc1cc(CN2CCC(C(=O)NCC(C)(C)CN(C)C)CC2)ccc1OCc1ccccc1.O=C(O)C(=O)O | 13.6 |
| CN(NC(=O)c1ccco1)c1nc2ccccc2nc1C(F)(F)F | 0.871 |
| Cc1cc(OCC(=O)NCCc2c[nH]c3ccccc23)c2c(C)c(C)c(=O)oc2c1 | 3.37 |
| Cc1ccc(C)n1-c1nnc(N2CCC(C(=O)NCCCN3CC(C)CC(C)C3)CC2)s1 (stereo not shown) | -17.7 |
| COC(=O)CC1C(=O)NCCN1Cc1cn(-c2ccc(C)cc2)nc1-c1cccc(C)c1 (stereo not shown) | -9.55 |
| COc1cccc(C=O)c1OCCN1C(=O)c2ccccc2C1=O | 4 |
| CC(=O)Nc1ccc(C(=O)CN2C(=O)NC3(CCOc4ccccc43)C2=O)c(F)c1 (stereo not shown) | -20.5 |
| CC(=O)Nc1c([N+](=O)[O-])cc(C)c(Cl)c1[N+](=O)[O-] | 6.22 |
| Cc1cc(Cl)ccc1OCC(=O)NC(=S)Nc1ccc(Cl)cn1 | 10.9 |
| CCOCCCN(C(=O)Cn1nnc(-c2ccc(OC)c(OC)c2)n1)C(C(=O)NCC1CCCO1)c1ccc(F)cc1 (stereo not shown) | -12.8 |

| SMILES | hERG current change (%, negative = inhibition) at 10uM [%] |
| --- | --- |
| Fc1ccccc1CSc1nnc(-c2ccccc2)o1 | -9.31 |
| C=CCN1C(=O)C(C)(C)Nc2ccccc21 | 6.7 |
| O=C(NCc1ccco1)c1cccn2c(=O)c3sccc3nc12 | -68.4 |
| Cc1ccc(CCSCC(=O)O)cn1 | 18.9 |
| O=C(c1cccc([N+](=O)[O-])c1)N1CCN(C(=O)c2ccco2)CC1 | -10.8 |
| Cc1ccccc1N1CCN(C2CCCN(C(=O)c3csc(C(C)C)n3)C2)CC1 (stereo not shown) | -43 |
| O=C(c1ccc2c(c1)OCCO2)N1CCN(c2ccc([N+](=O)[O-])cc2)CC1 | -47.1 |
| Cc1cc(C)n2c(=S)[nH]nc2n1 | 19.6 |
| COCCSc1ccccc1C(=O)Nc1ccncc1 | 16.4 |
| CN(Cc1ccc(-n2cccn2)cc1)Cc1nc(-c2cnccn2)no1 | -58.2 |
| Nc1cc(N)nc(SCC(=O)c2ccc3c(c2)NC(=O)CO3)n1 | 8.41 |
| CCOC(=O)N1CCC(NC(=O)CCC(=O)c2ccccc2)CC1 | 10.8 |
| Cc1[nH]nc2c1C1(CCC3(CC1)OCCO3)C(C#N)=C(N)O2 | -0.214 |
| CC(=O)Oc1cccc(N2C(=O)C3C4C=CC(CC4)C3C2=O)c1 (stereo not shown) | 16.1 |
| Cc1ccc(-c2csc(=Nc3cccnc3)n2CCCn2ccnc2)cc1C | -70.2 |
| Br.COc1c2c(cc3c1OCO3)CCN(C)C2 | 0.899 |
| CCc1ccc(S(=O)(=O)N2c3ccc(C)cc3C3CN(C)CCC32)cc1 (stereo not shown) | -60.4 |
| COc1ccc(OCCN(C)Cc2ccccc2)cc1 | -41.9 |
| CN1CCN(c2ccc(Cl)cc2NC(=O)CCN2C(=O)c3ccccc3C2=O)CC1 | -7.06 |
| CCN1CCc2c(C#N)c(N3CCCCC3)nc(NCc3ccccc3)c2C1 | -39.8 |
| C=CCNC(=S)NNC(=O)c1ccncc1 | 1.85 |
